HCMV inh = human cytomegalovirus inhibition. HFF cells, HCMV-luciferase reporter, 72 h; hits give low values. activity change, negative = inhibition, % at 57.5 µM. 4.5% of 410,000 active; in the data active = activity change below about -60%; inconclusive = no clear call, values can overlap the other calls; inactive = above about -39%
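Cell-based, HFFs, 1000 cells/well, 16 h 37C; cpds in DMSO + HCMV-luc, MOI 1 PFU/cell; 72 h 37C; OneGlo luminescence after 5 min RT; norm. to buffer vs Salinomycin 10uM.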
FMDV inh = blocks foot and mouth disease virus. FMDV antiviral cell-based qHTS. Potency, µM (doses to about 57.9 µM), usual class: inhibitors. 1.2% of 410,000 active. AID 1159524; calls by dose curve; tested in HEK293T cells; note: read-out not given here; nearly all actives have a fitted effect of over 45% in size
MARV entry inh = blocks Marburg virus binding to or entry into cells. 1.8% of 300,000 active. AID 540276. Marburg virus pseudotyped entry inhibition, cell reporter. Potency, µM (top dose mostly 37.8 µM), actives largely listed as inhibitors; calls by dose curve; tested in HEK293 cells
Lassa entry inh = Lassa virus entry inhibition; Potency, µM (top dose mostly 37.9 µM), most hits filed as inhibitors; Lassa virus pseudotype entry inhibition, cell reporter; 1.2% of 300,000 active; calls by dose curve; tested in HEK293 cells; note: nearly all actives have a fitted effect of over 50% in size
Hits are given with their value; – = inactive; ? = inconclusive; · = no result shown. The list is not random: actives were taken first. Their share in the collection is about 6.2%.

SMILES	HCMV inh	FMDV inh	MARV entry inh	Lassa entry inh
Cc1ccc(NC(=S)N(CCCN2CCCC2)Cc2cccn2Cc2ccc(Cl)cc2)cc1C	–	?	?	?
Cc1ccc(CNC(=O)c2ccc(N3CCCC3)c(NC(=O)Nc3ccc(C)cc3)c2)cc1	-74	–	·	–
O=C(NNC(=S)NC(=O)c1ccc(Br)cc1)c1cccc([N+](=O)[O-])c1	-105	–	·	·
CCOc1ccc(N(CC(=O)Nc2ccc(C)cc2)S(=O)(=O)c2c(C)noc2C)cc1	–	–	–	·
Cn1nc(C(=O)N2CCN(c3ccc(Cl)cc3)CC2)c2c1-c1ccccc1SC2	-71	–	–	–
COc1ccc2c(c1)c1c(c(=O)n(CCc3ccccc3)c(=O)n1Cc1cccc(Cl)c1)n2C	–	–	·	–
CCCCCN1C(=O)c2cc(OC)ccc2[C@@]2(C(=O)OCC)Cc3cc(Cl)ccc3[C@@H]12	-103	7.9µM	·	·
CCOC(=O)N1CCN(C(=O)c2ccc3c(=O)n(Cc4ccc(Cl)cc4)c(=S)[nH]c3c2)CC1	–	?	?	–
COc1cc(NCCCn2cnc3c(OCc4ccccc4)ncnc32)cc(OC)c1OC	–	–	·	·
CCOC(=O)c1c(NC(=O)COc2cccc3c2CCN(CC)C3=O)sc2c1CCC2	-80	–	?	–
CCn1c(C(=O)NCc2cc(Br)ccc2OC)cc2oc3ccccc3c21	?	–	2.82µM	·
O=C(CO/N=C/c1ccc(OC(F)F)cc1)NCc1cccs1	–	–	?	–
CNc1nccc(-c2ccc(F)cc2)c1C#N	–	–	–	–
O=C(c1ccco1)N(CC1CCCO1)c1nc(-c2ccccc2)cs1 (stereo unspecified)	-101	?	–	–
CC(C)(C)OC(=O)C[C@@H]1C/C=C\C[C@H](CC(=O)N[C@H](CO)Cc2ccccc2)C(=O)N[C@H](Cc2ccccc2)COC1=O	–	–	·	·
O=C(c1cccs1)c1ccc(-c2cccs2)s1	–	–	11µM	?
Cc1cccc(NC(=O)C2CCN(S(=O)(=O)c3ccc4ccccc4c3)CC2)n1	–	25µM	?	?
COc1cc(C(=O)NCCc2c[nH]c3ccccc23)ccc1OCc1c(C)noc1C	–	?	–	7.9µM
COc1ccc(C2=NNC(=Nc3cc(S(=O)(=O)N(C)C)ccc3C)SC2)c(OC)c1	-97.5	?	·	·
COCOCCn1cc(CN2CCS(=O)(=O)N(Cc3ccc(-c4ccc(Cl)cc4)cc3)C(C)C2=O)nn1 (stereo unspecified)	–	?	·	?
CCC(C)[C@H](NC(=O)OC(C)(C)C)C(=O)N/N=C/C1=Cc2ccccc2OC1 (stereo partly specified)	?	–	?	?
COc1ccc2c(c1OC)C(=O)N1c3ccccc3N=C(c3ccc([N+](=O)[O-])cc3)CC21 (stereo unspecified)	?	–	–	–
Cc1[nH]n(-c2ccccc2)c(=O)c1C1(C(F)(F)F)C(=O)N(c2ccccc2)C2=C1C(=O)CC(C)(C)C2 (stereo unspecified)	–	–	–	–
O=C(Nc1nnc(-c2ccccc2F)s1)C1CCN(S(=O)(=O)c2ccc(Cl)cc2)CC1	–	–	–	?
CCOc1cc(C2c3c(n[nH]c3C)C(=O)N2c2ccc(C)cc2)ccc1O (stereo unspecified)	-81	–	–	–
SMILES	HCMV inh	FMDV inh	MARV entry inh	Lassa entry inh
CCC(C(=O)NC1CCCC1)N(Cc1ccccc1Cl)C(=O)c1snc(C(N)=O)c1N (stereo unspecified)	–	–	?	·
CCOC(=O)CNC(=O)CSc1cc(C)nc2ccc(OC)cc12	–	–	–	–
c1ccc(CCCN2CCN(CCOC(c3ccccc3)c3ccccc3)CC2)cc1	-66	?	14µM	16µM
O=c1[nH]sc2cc(F)ccc12	-98	–	?	–
COc1ccc(CN(C)Cc2nc(Cc3cccc(F)c3)no2)c2cccnc12	-82	10µM	?	?
O=[N+]([O-])c1ccc(/C=N/n2c(CO)nc3ccccc32)s1	-68.9	–	?	–
COC(=O)c1ccc(/C=C2\SC(=S)N(CCCC(=O)NCCCN3CCOCC3)C2=O)cc1	?	–	?	·
COc1ccc(Cl)cc1NC(=O)Cn1c(=O)n2nc(C)nc2c2ccccc21	–	–	·	·
CCOC(=O)c1ccc(NC(=O)C(CC)Sc2nc3ccncc3[nH]2)cc1 (stereo unspecified)	–	–	–	–
O=S1(=O)CCOC[C@H](c2ccccc2)N1Cc1cccc(Cl)c1	-80	–	·	·
CCOC(=O)c1[nH]n(-c2ccc(Cl)cc2)c(=O)c1C	–	–	–	–
CC(=O)c1ccc(S(=O)(=O)N2CCC(C(=O)Nc3ncc(C)s3)CC2)cc1	–	–	–	–
N#Cc1ccc(CN2CCN(C(=O)CNC(=O)Cc3cccc4ccccc34)CC2)cc1	-68	?	?	?
CCCc1cc(NC(=O)COC(=O)c2nccnc2N)n(-c2ccccc2)n1	-103.9	–	·	·
CCN(CC)S(=O)(=O)c1ccc(C(=O)Nc2ccc(Cc3ccncc3)cc2)cc1	-87	?	?	?

Compound activity (PubChem)
